Laboratory results: the supplement of paper PMC6555819

tested on: VDR:RXRa (NR concentration 270 nM, RXRa partner concentration 90 nM); experiment: PBM binding z-score (relative to random genomic background probes); higher = stronger binding; sequences stand for … in GC…GCGATTGACAGCGTAGAATGAAGG
Experimental: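 Protein-binding microarray (Agilent 4x180K custom design, double-stranded 60-nt probes: 5' GC cap, 34-nt variable region, 24-nt constant primer region; full probe sequence given). Purified or IVT nuclear receptor:RXRα heterodimers (3:1 NR:RXRα, mostly 270:90 nM) or homodimers were incubated for 1 h in PBS with 2% milk and no ligand, then detected with Alexa488 antibodies. Fluorescence from o1-orientation probes (~5 replicates averaged) was converted to z-scores against 500 random hg19 background probes. Variable regions are seed direct-repeat (DR0–DR5) sites, all their single-nucleotide variants and half-site ablations.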

| Sequence | PBM binding z-score |
| --- | --- |
| TGAATGAGGTTGTAAGATCAGGGAACGTTGCAAA | -0.0386 |
| TCATAAAGGTAATACAGGTGAAAGTCGGCATCTA | 1.72 |
| CTCGAAAGGTCGTGATCAGGTGAGTATACCAAAC | 3.22 |
| CTACCAAGGTGAACAGGGTCGTTGATTACTATTC | 5.66 |
| GCTGCTAGGTCAACTGGTGGTCAGCTAAAGCTCG | 1.64 |
| ATCTCTAGGTAACCAAGTTCAGTTAATGCCGAAC | 4.33 |
| ACAGACAGGTGAGTGAAGGTAAGTCAGCTGGACG | -0.37 |
| CGAACTAGGTCATTGACAGCACAGTGAATAGTAA | 2.15 |
| ATCTCTAGGTAAGACTCTGTTCAGTGAAGAACGC | 0.234 |
| TCGCCTAGGTCATGCGGGCCAGTATAGTGTCGGC | 3.04 |
| CCGACTCGGGCATAAGGTTACCATAAGCCAGCCC | -0.121 |
| ATATGTAGGTTAGCTGGGGTCATTCGGACTAGGC | 6.4 |
| CGAACGAGGGCATGAGTTGATGGCAAATGCCGAT | 1.34 |
| ATCTCTAGGTATAGATAGTTCAGTGAATGCAAAT | 0.666 |
| ACTAGCAGGCCAAGCGTCACTCAAGATTAGTCCG | -0.477 |
| CCTTACGGGTCACTGACAGGTTATATCATTTGGA | 3.81 |
| TTACCAAGGTGATGGTCGTTGATCCCTCTGTAGA | -0.193 |
| TCATATAGGTAATACAGATGAAAGTCGGCATCTA | 0.886 |
| CGTCCAAGGTCAGTAGGTCAGTGAAAGCGACGTG | 3.29 |
| CGAACTAGGTCAATGACAGGACAGTGAATAGTAA | 1.38 |

| Sequence | PBM binding z-score |
| --- | --- |
| TCTATTAGTTGATTAGGGTAACCGAAACAGCGGA | 0.996 |
| TCGAGTAGGTTAGTCGGGGCATTCGGCCAACATA | 2.15 |
| ATCGAAAGGTCGACGAGGTGATTATACACCGTTT | 5.76 |
| CCTAACAGGCCAGGGTCACTCAAGCATTTCGCTT | 2.86 |
| GATACAGGGTCAGCTAGACGCCAGAGTATGGAAA | 2.29 |
| ATATGTAGGTTAAGGGTCATTCATGTTGGTTCGC | 5.08 |
| ACTAGCAGTCCAAGTTTGGGTCACTCAAACAAAG | 0.754 |
| CTTATTAGTTGACCATAAGGGCAACCGAAGCTCG | 0.523 |
| TATACACGGTCAAAGGCCAGAGTACGAATGTCGA | 0.598 |
| ACTATTAGTTCACTTAGGGCAACCGATACGACGC | 2.52 |
| CGTACTGGGCCATCAGGTCATTGATATCAACGTT | 1.97 |
| TCATATAGGGAAAAGGTGAAAGTCGGTGTGGTAA | 1.29 |
| TCAGACAGGTGAGGGTAACTCAGGTACGCAGTCG | 0.677 |
| CCTTACGAGTCACTCCAGGTTATAGCATCGGAGT | 1.24 |
| GCGACTTGGGCAAAGCAGGTTACCATAAGGTTGG | -0.467 |
| ATCGCAAGGTCGAGGTGAGTATAGAGAAAGGGAA | 1.43 |
| TCGAGTAGGTTAGCGGCATTCAGAATGGCGTCGA | -0.635 |
| AATACAGGGTCACCAGGCCAGAGTAGGTACGAAT | 4.82 |
| TAGCCTATGTCATTGGGCCAGTATAGTACGCATC | -0.316 |
| AACTCTAGGTAACAAGTTCAGTGAAAGAGAGGAC | 1.61 |
